Out of some 370,000 compounds screened, about 150 (0.041%) were called active. Roughly 14% stayed inconclusive and do not appear here. The call rests on the fitted dose curve; in most records, active means well fitted inhibition curve with a large enough effect; inconclusive means small, poorly fitted or top-dose-only effect; inactive means flat fitted curve, though single readings scatter. Shown is part of a subset that was picked to be rich in actives. Where a call stands in place of a potency, no number is given.
The compounds below were run against Beta-lactamase (Escherichia coli (strain K12)) (UniProt P00811) (assay: qHTS Inhibitors of AmpC Beta-Lactamase (assay with detergent)). Conditions: AmpC hydrolysis of nitrocefin, absorbance 480 nm, 0.01% Triton; series mostly up to 114 µM.
Chain of Beta-lactamase (Escherichia coli (strain K12)) (P00811 whole entry, looked up): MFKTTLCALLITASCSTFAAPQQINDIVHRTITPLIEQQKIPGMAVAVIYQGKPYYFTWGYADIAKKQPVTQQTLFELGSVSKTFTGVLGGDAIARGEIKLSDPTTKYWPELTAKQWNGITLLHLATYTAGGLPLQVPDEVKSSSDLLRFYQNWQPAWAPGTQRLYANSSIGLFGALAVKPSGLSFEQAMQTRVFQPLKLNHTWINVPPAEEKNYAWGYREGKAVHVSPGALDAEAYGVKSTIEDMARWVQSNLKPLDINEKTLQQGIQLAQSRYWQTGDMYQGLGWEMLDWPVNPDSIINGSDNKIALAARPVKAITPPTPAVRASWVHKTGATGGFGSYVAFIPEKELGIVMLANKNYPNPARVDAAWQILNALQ
Experimental: NIH Molecular Libraries Probe Production Network [MLPCN] NIH Chemical Genomics Center [NCGC] Assay Provider: Professor Brian Shoichet, UCSF Assay Overview: This aggregation profiling approach exploits the sensitivity of aggregate formation to detergent. Inhibition of b-lactamase is measured in the presence and absence of 0.01% Triton X-100. This particular assay had the prescence of 0.01% Triton X-100. See Pubchem assay "Promiscuous and Specific Inhibitors of AmpC Beta-Lactamase (assay without detergent)" for related screen. Compounds that inhibit only in the absence of detergent are considered likely promiscuous aggregators. A screen of 1,030 compounds was performed in Brian Shoichet's lab in 96-well format. AmpC activity was measured by following the absorbance at 480 nm. Nitrocefin is a chromogenic substrate: while nitrocefin is yellow (lmax 390 nm), the product of its hydrolysis is red (lmax 486 nm, 17,000 M-1). AmpC beta lactamase was provided by Shoichet Lab, UCSF.
Buffer: 20 mM phosphate buffer, pH 7.0 Triton X-100: No Detergent screen: 0.0001%, Detergent screen: 0.01%. Reagents/Controls: Buffer in columns 3 and 4 as negative control (no enzyme). 5.3 nM AmpC in columns 1, 2, 5-48. Titration of UCSF compound 9 control (from 10 mM, then 1:2) pin-transferred to column 2. Column 1 is neutral (100% activity). Assay Steps: Six uL of reagents were dispensed to 1536-well Greiner black clear bottom plates. Compounds and controls (23 nL) were transferred via Kalypsys PinTool. The plates were incubated for 15 min at room temperature, and then 2 uL of 800 uM solution of nitrocefin was added to start the reaction. The plates were immediately transferred to and read every 20 seconds for 4 min on ViewLux (Perkin-Elmer) High-throughput CCD imager using 480 nm absorbance protocol. During dispense, reagent bottles were kept submerged into 4 deg C water bath. Keywords: NIH Roadmap, MLSCN, MLI, MLSMR, qHTS, NCGC, AmpC Beta-Lactamase, Aggregation
Further: nearly all actives have a fitted effect of over 25% in size.
Potency means the concentration at half of the fitted maximal effect.

**Q.** How did the Potency turn out when CCOc1ccc(Nc2c(S(=O)(=O)c3ccccc3)cnc3ccccc23)cc1 was run?
**A.** The Potency was “inactive”.

**Q.** CCCCn1cc(S(=O)(=O)c2ccc(OCC)cc2)c(=O)c2cc(OC)c(OC)cc21 was tested. Which Potency did it give?
**A.** Its Potency is “inactive”.

**Q.** How did the Potency turn out when Cc1cccc(-n2ncc(C(=O)N3CCN(c4ccc(Cl)cc4)CC3)c2C2CCN(C(=O)OC(C)(C)C)CC2)c1 was run?
**A.** Its Potency is “inactive”.

**Q.** How did the Potency turn out when COc1ccc(-c2nc3sc(CCNC(=O)C(C)(C)C)c(C)n3n2)cc1 was run?
**A.** Its Potency is “inactive”.

**Q.** Cc1oc2c(c1C(=O)Nc1ccc(F)c(F)c1)C1=NCCN1C=N2 was tested. Which Potency did it give?
**A.** The Potency was “inactive”.

**Q.** How did the Potency turn out when CCOc1ccc(CNC(=O)Cn2cc3c(n2)-c2c(oc(C(=O)N4CCCC4)c2C)CC3)cc1 was run?
**A.** The Potency was “inactive”.

**Q.** With CCOC(=O)c1ccc(NC(=O)CCS(=O)(=O)c2ccc(C)cc2)cc1 as the compound, how does the Potency read?
**A.** The Potency was “inactive”.

**Q.** How did the Potency turn out when COc1ccc2c(c1)c(N1CCCC1=O)c(C(=O)Nc1ccccc1C(F)(F)F)n2C was run?
**A.** Its Potency is “inactive”.

**Q.** Which Potency does the source give for O=C(Cn1c(=O)n(-c2ccc(F)cc2)c(=O)c2sccc21)Nc1cccc(C(F)(F)F)c1 here?
**A.** The Potency was “inactive”.

**Q.** For CC(C)Sc1nnc([C@H](Cc2ccccc2)NC(=O)OC(C)(C)C)o1, which Potency is on record?
**A.** The Potency was “inactive”.

**Q.** With Cc1ccc(Nc2c(-c3ccc(N(C)C)cc3)nc3nc[nH]n23)cc1 as the compound, how does the Potency read?
**A.** Its Potency is “inactive”.

**Q.** How did the Potency turn out when Cc1ccc2nc(-c3ccc(C)c(NC(=O)Cc4ccccc4)c3)oc2c1 was run?
**A.** The Potency was “inactive”.

**Q.** CC(Oc1ccccc1F)C(=O)NN (configuration not stated) was tested. Which Potency did it give?
**A.** The Potency was 79.4 µM (active).

**Q.** Which Potency does the source give for CCOC(=O)c1scc(-c2ccc(C)cc2)c1S(=O)(=O)Nc1cc(C)ccc1C here?
**A.** Its Potency is “inactive”.

**Q.** O=C1OC(NC(=O)c2ccccc2)C(N2CCOCC2)=C1Cl (configuration not stated) was tested. Which Potency did it give?
**A.** The Potency was “inactive”.

**Q.** How did the Potency turn out when Cn1c(=O)nc2n(-c3ccc(Br)cc3)c3cccc(Cl)c3cc-2c1=O was run?
**A.** Its Potency is “inactive”.

**Q.** O=S(=O)(NCC(c1ccccc1)N1CCc2ccccc21)c1ccccc1 (configuration not stated) was tested. Which Potency did it give?
**A.** The Potency was “inactive”.

**Q.** How did the Potency turn out when COc1ccc2c(c1)c(=O)c(S(=O)(=O)c1ccc(F)cc1)cn2CC(=O)Nc1ccc(C)cc1C was run?
**A.** Its Potency is “inactive”.

**Q.** CSc1ccc(C2C(C(=O)Nc3ccccc3)=C(C)Nc3nc4ccccc4n32)cc1 (configuration not stated) was tested. Which Potency did it give?
**A.** The Potency was “inactive”.

**Q.** Which Potency does the source give for CN1C(=O)/C(=C\c2cc(Br)cs2)c2ccccc21 here?
**A.** The Potency was “inactive”.

**Q.** With COc1ccccc1CNC(=O)CCn1c(=O)c2ccccc2n(CC(=O)Nc2cccc(Cl)c2)c1=O as the compound, how does the Potency read?
**A.** The Potency was “inactive”.

**Q.** Which Potency does the source give for COC(=O)c1c(NC(=O)c2cc(=O)c3c(C)cc(C)cc3o2)sc2c1CCCC2 here?
**A.** The Potency was “inactive”.

**Q.** With CC1CCCN(c2cc3c(cc2F)c(=O)c(S(=O)(=O)c2cccc(Cl)c2)cn3Cc2ccccc2)C1 (configuration not stated) as the compound, how does the Potency read?
**A.** The Potency was “inactive”.

**Q.** With COc1ccc(N2CCN(C(=O)C3CCCN(C(=O)c4cc5sccc5n4C)C3)CC2)cc1 (configuration not stated) as the compound, how does the Potency read?
**A.** The Potency was “inactive”.

**Q.** CCOC(=O)c1ccc(NC(=O)CSc2nc3c([nH]c4ccccc43)c(=O)n2C)cc1 was tested. Which Potency did it give?
**A.** The Potency was “inactive”.

**Q.** Which Potency does the source give for COCCCNC(=O)c1c(NC(=O)c2cc(=O)c3cc(C)c(C)cc3o2)sc2c1CCCC2 here?
**A.** Its Potency is “inactive”.

**Q.** CCOc1ccc(NC(=O)c2c(NC(=O)Cc3ccccc3)sc3c2CCCCC3)cc1 was tested. Which Potency did it give?
**A.** The Potency was “inactive”.

**Q.** For COc1ccc2c(c1)c(=O)c(C(=O)c1ccccc1)cn2CC(=O)Nc1ccc2c(c1)OCCO2, which Potency is on record?
**A.** Its Potency is “inactive”.

**Q.** How did the Potency turn out when CC(C)(C)c1ccc(C(=O)NCC(c2ccc(Cl)cc2)N2CCOCC2)cc1 (configuration not stated) was run?
**A.** Its Potency is “inactive”.

**Q.** Which Potency does the source give for COc1ccc(OCCCn2c(C3CC(=O)N(c4ccc(F)cc4)C3)nc3ccccc32)cc1 (configuration not stated) here?
**A.** Its Potency is “inactive”.

**Q.** Which Potency does the source give for COc1ccccc1NC(=O)COC(=O)COc1ccccc1F here?
**A.** Its Potency is “inactive”.

**Q.** How did the Potency turn out when O=C(Nc1ccc(O)c(-c2nc3ccccc3o2)c1)c1ccc(-c2cccc(Cl)c2)o1 was run?
**A.** The Potency was “inactive”.

**Q.** With CC1CCCN(S(=O)(=O)c2ccc3[nH]c(=O)cc(C(=O)NCCc4ccc(Cl)cc4)c3c2)C1 (configuration not stated) as the compound, how does the Potency read?
**A.** The Potency was “inactive”.

**Q.** With CCc1cccc(C)c1Nc1c(-c2ccc(N(C)C)cc2)nc2ncccn12 as the compound, how does the Potency read?
**A.** The Potency was “inactive”.

**Q.** Which Potency does the source give for COc1ccc(NS(=O)(=O)c2ccc(N3CCOCC3)c(NC(=O)c3ccccc3Br)c2)cc1 here?
**A.** Its Potency is “inactive”.

**Q.** For Cc1csc2nc(COC(=O)c3ccccc3NC(=O)c3ccccc3Cl)cc(=O)n12, which Potency is on record?
**A.** Its Potency is “inactive”.

**Q.** CCOc1cc(C(=O)NCCc2csc3nc(-c4ccc(C)cc4)nn23)cc(OCC)c1OCC was tested. Which Potency did it give?
**A.** The Potency was “inactive”.

**Q.** How did the Potency turn out when CC1CCN(S(=O)(=O)c2ccc3c(c2)N(CC(=O)NCCc2ccccc2)C(=O)CO3)CC1 was run?
**A.** Its Potency is “inactive”.

**Q.** Which Potency does the source give for Cc1ccc(S(=O)(=O)N2CCc3cc(C(=O)Nc4ccc(Cl)cc4C)ccc32)cc1 here?
**A.** Its Potency is “inactive”.

**Q.** Cc1ccc(C)c(N2CCN(CCCNC(=O)Nc3ccc(Cl)cc3)CC2)c1 was tested. Which Potency did it give?
**A.** Its Potency is “inactive”.

**Q.** Cn1c(=O)sc2cc(NS(=O)(=O)c3ccc(C(C)(C)C)cc3)ccc21 was tested. Which Potency did it give?
**A.** Its Potency is “inactive”.

**Q.** With Cc1nn(C(=O)c2c(F)cccc2F)c(C)c1S(=O)(=O)N1CCOCC1 as the compound, how does the Potency read?
**A.** The Potency was “inactive”.

**Q.** With Nc1ccc2nc3c(=O)[nH]c(=S)[nH]c3nc2c1 as the compound, how does the Potency read?
**A.** The Potency was 50.1 µM (active).

**Q.** COc1ccc(-c2nnc(SCC(=O)Nc3ccccc3C)o2)cc1OC was tested. Which Potency did it give?
**A.** The Potency was “inactive”.

**Q.** Which Potency does the source give for CCc1cc2c(cc3c(=O)n(CC(=O)NCCc4ccc(OC)c(OC)c4)ncn32)s1 here?
**A.** Its Potency is “inactive”.

**Q.** How did the Potency turn out when Cc1ccccc1CNC(=O)Cn1c(C)c2cnn(-c3ccccc3)c(=O)c2c1C was run?
**A.** The Potency was “inactive”.

**Q.** COc1ccc(C(=O)ON=C2c3ccccc3-c3ccccc32)cc1OC was tested. Which Potency did it give?
**A.** Its Potency is “inactive”.

**Q.** For CCOC(=O)c1nnn(CC(=O)NC(=O)Nc2ccccc2F)c1C(=O)OCC, which Potency is on record?
**A.** The Potency was “inactive”.

**Q.** With O=C(O)c1ccc(CSc2nc3cccnc3n2Cc2cccc(F)c2)cc1 as the compound, how does the Potency read?
**A.** Its Potency is “inactive”.

**Q.** For CCCN(CCC)C(=O)C(Cc1ccccc1)NS(=O)(=O)c1ccc2c(c1)c(=O)n(C)c(=O)n2C (configuration not stated), which Potency is on record?
**A.** The Potency was “inactive”.

**Q.** For CCc1ccccc1NC(=O)CSc1nnc([C@@H](NC(=O)OC(C)(C)C)C(C)C)o1, which Potency is on record?
**A.** Its Potency is “inactive”.

**Q.** For CC(C)C(=O)NC(=S)Nc1ccccc1F, which Potency is on record?
**A.** The Potency was “inactive”.

**Q.** With COc1ccc(C2CC(=O)N(Cc3ccccc3C)c3c2c(C)nn3-c2nc(C)cc(C)n2)c(OC)c1 (configuration not stated) as the compound, how does the Potency read?
**A.** The Potency was “inactive”.

**Q.** With O=C(CCS(=O)(=O)c1ccccc1)N(Cc1cccnc1)c1nc2c(F)cccc2s1 as the compound, how does the Potency read?
**A.** The Potency was “inactive”.

**Q.** CCOC(=O)c1ccc(NC(=O)C2CCN(S(=O)(=O)c3ccc4c(c3)CCCC(=O)N4)CC2)cc1 was tested. Which Potency did it give?
**A.** The Potency was “inactive”.

**Q.** Which Potency does the source give for Cn1c(C(=O)Nc2cccc(C(F)(F)F)c2)cc2c(=O)n3ccccc3nc21 here?
**A.** The Potency was “inactive”.

**Q.** O=C(Cn1cc(SCc2ccccc2)c2ccccc21)N1CCCCC1 was tested. Which Potency did it give?
**A.** Its Potency is “inactive”.

**Q.** With CCc1ccc(N2C(=O)CN(S(=O)(=O)CC)CC2(C)C(=O)NC2CCCCC2)cc1 (configuration not stated) as the compound, how does the Potency read?
**A.** The Potency was “inactive”.

**Q.** With Cc1ccc2nc(COc3cccc(NC(=O)Nc4ccc(C)c(Cl)c4)c3)cc(=O)n2c1 as the compound, how does the Potency read?
**A.** The Potency was “inactive”.

**Q.** Cc1ccc(N(C(=O)CNC(=O)c2ccco2)C(C(=O)NC2CCCC2)c2ccncc2)cc1 (configuration not stated) was tested. Which Potency did it give?
**A.** Its Potency is 14.1 µM (active).

**Q.** For O=P(O)(CN1CCCCCC1)C1Cc2ccccc2C1, which Potency is on record?
**A.** The Potency was 50.1 µM (active).

**Q.** CCOc1ccc(C(=O)/C=C/c2cn(CC(O)CN3CCCCCC3)c3ccccc23)cc1 (configuration not stated) was tested. Which Potency did it give?
**A.** Its Potency is “inactive”.
